Laboratory results published in the supplement of paper PMC6555819.

Legend:
Assay in all cases: PBM binding z-score (relative to random genomic background probes); higher = stronger binding; sequences stand for … in GC…GCGATTGACAGCGTAGAATGAAGG
[1] = system: FXR:RXRa (NR concentration 270 nM, RXRa partner concentration 90 nM)
Method in brief: (§1)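 Each nuclear receptor dimer, without ligand, was incubated for 1 h on custom Agilent 4×180K protein-binding microarrays. Binding was detected with antibodies against each partner (one per run), and scanned fluorescence was regression-normalized. The binding z-scores are referenced to random human genomic background probes.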

[2] = system: LXRa:RXRa (NR concentration 270 nM, RXRa partner concentration 90 nM)
Method in brief: as §1

[3] = system: LXRa homodimer (NR concentration 270 nM)
Method in brief: as §1

[4] = system: LXRb:RXRa (NR concentration 270 nM, RXRa partner concentration 90 nM)
Method in brief: as §1

[5] = system: LXRb homodimer (NR concentration 270 nM)
Method in brief: as §1

[6] = system: PPARa:RXRa (NR concentration 270 nM, RXRa partner concentration 90 nM)
Method in brief: as §1

[7] = system: PPARg:RXRa (NR concentration 180 nM, RXRa partner concentration 90 nM)
Method in brief: as §1

[8] = system: PPARg:RXRa 270nM:90nM, anti-RXR (NR concentration 270 nM, RXRa partner concentration 90 nM)
Method in brief: as §1

[9] = system: PPARg:RXRa 30nM:10nM, anti-RXR (NR concentration 30 nM, RXRa partner concentration 10 nM)
Method in brief: as §1

[10] = system: PPARg:RXRa 90nM:30nM, anti-RXR (NR concentration 90 nM, RXRa partner concentration 30 nM)
Method in brief: as §1

[11] = system: PPARg:RXRa DBDmut IVT, anti-RXR (DBD mutation: RXRa K156A/R161A, NR concentration 270 nM, RXRa partner concentration 90 nM)
Method in brief: as §1

[12] = system: PPARg:RXRa IVT, anti-PPARg (NR concentration 270 nM, RXRa partner concentration 90 nM)
Method in brief: as §1

[13] = system: PPARg DBDmut:RXRa IVT, anti-PPARg (DBD mutation: PPARg1 K132A/R137A, NR concentration 270 nM, RXRa partner concentration 90 nM)
Method in brief: as §1

[14] = system: PPARg DBDmut IVT, anti-PPARg (DBD mutation: PPARg1 K132A/R137A, NR concentration 270 nM)
Method in brief: as §1

[15] = system: PPARg homodimer (NR concentration 180 nM)
Method in brief: as §1

[16] = system: PXR:RXRa (NR concentration 270 nM, RXRa partner concentration 90 nM)
Method in brief: as §1

[17] = system: PXR homodimer (NR concentration 270 nM)
Method in brief: as §1

[18] = system: RARa:RXR (NR concentration 270 nM, RXRa partner concentration 90 nM)
Method in brief: as §1

[19] = system: RARa homodimer (NR concentration 270 nM)
Method in brief: as §1

[20] = system: RARb:RXRa (NR concentration 270 nM, RXRa partner concentration 90 nM)
Method in brief: as §1

| Sequence | PBM binding z-score [1] | PBM binding z-score [2] | PBM binding z-score [3] | PBM binding z-score [4] | PBM binding z-score [5] | PBM binding z-score [6] | PBM binding z-score [7] | PBM binding z-score [8] | PBM binding z-score [9] | PBM binding z-score [10] | PBM binding z-score [11] | PBM binding z-score [12] | PBM binding z-score [13] | PBM binding z-score [14] | PBM binding z-score [15] | PBM binding z-score [16] | PBM binding z-score [17] | PBM binding z-score [18] | PBM binding z-score [19] | PBM binding z-score [20] |
| --- | --- | --- | --- | --- | --- | --- | --- | --- | --- | --- | --- | --- | --- | --- | --- | --- | --- | --- | --- | --- |
| CAAACTAGGTCGCGAAAGGTCAAAGTCGAATGAC | 6.26 | 6.45 | 5.69 | 5.96 | 1.92 | 6.03 | 7.96 | 6.66 | 4.55 | 6.34 | 6.96 | 7.13 | 1.26 | 1.98 | 3.65 | 6.52 | 2.13 | 6.77 | 2.38 | 5.01 |
| ATACCAACGTGATCGTGAGGTCGTTGATACTAAC | 0.885 | 0.498 | 0.494 | 0.84 | -0.123 | 0.65 | 0.385 | -0.0479 | -0.202 | -0.163 | -0.625 | 0.0964 | 0.725 | 0.527 | 0.699 | 1.67 | 0.835 | 1.23 | -0.137 | 0.259 |
| GCTCGGAGGACAAGGCCAGAGCTTTGTCCGTAGA | -0.721 | -1.04 | -0.948 | -1.4 | -1.59 | -1.69 | -1.44 | -1.18 | -1.47 | -1.57 | -1.3 | -0.505 | -1.72 | -1.33 | -1.33 | -1.03 | -0.879 | -0.936 | -1.54 | 0.806 |
| CCTCGGAGGACGGAAGGTCAGAGCTGTCCGCTTT | 1.07 | 1.43 | -0.129 | 0.901 | -1.26 | 1.57 | -0.636 | 0.361 | -0.964 | -0.314 | -0.591 | -0.453 | -1.93 | -2.58 | 1.18 | 1.33 | 0.186 | 1.76 | -0.121 | 2.6 |
| CCTCACGGGTCAAGGTTATAGCACGGGTGGTACG | 5.02 | 3.42 | 0.0967 | 2.74 | -0.33 | 4.38 | 3.05 | 3.67 | 0.731 | 2.35 | 0.0332 | 1.85 | 0.133 | 0.0961 | 2.07 | 3.03 | 0.458 | 3.73 | 0.228 | 4.17 |
| TAGCCTAGGTCATTGGGCCAGTATTGTACGCATC | 4.48 | 3.6 | 0.903 | 2.28 | 0.642 | 3.66 | 3.19 | 3.33 | 1.04 | 2.35 | 2.88 | 3.82 | 0.545 | -0.273 | 1.88 | 1.57 | -0.247 | 2.41 | -0.7 | 3.58 |
| AGAACGAGGGCGCGCTGAGTTGATAGCAGAGTAG | -0.365 | -0.482 | -0.786 | -0.508 | -1.21 | 0.138 | 0.362 | -0.296 | -0.293 | -0.308 | 1.09 | 0.807 | -0.354 | -0.835 | -0.746 | 0.224 | -0.402 | -0.0213 | -1.26 | 0.529 |
